# PubChem BioAssay AID2057 (The Scripps Research Institute Molecular Screening Center, 2009)
# Several values for one entry are separate records, joined by “and”; a condition that tells them apart may be missing. Equal values may be shown once. In all, about 320,000 compounds went through this assay and about 2,100 (0.66%) were called active.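 How the source made its calls: active means inhibition above the mean inhibition of all tested compounds plus 3 SD, set per campaign (cut at about 40% in these data); inactive means the rest.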 The sample as a whole holds a higher share of actives than the screen did. The source holds several records for some structures; these can differ, active in one and inactive in another.
# Target: Induced myeloid leukemia cell differentiation protein Mcl-1 (Homo sapiens) (UniProt Q07820)
# Test: inhibitors of MCL1 binding to BIM-BH3, primary screen, biochemical, fluorescence polarization (AID 2057);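 further: 0% = DMSO wells and 100% = unlabeled Bim-BH3 peptide control; higher means more loss of mP so more displacement of Bim peptide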
# Details: GST-MCL1 / FITC-Bim-BH3 fluorescence polarization; at 10.9 µM; stronger effect = higher value
# Chain of Induced myeloid leukemia cell differentiation protein Mcl-1 (Homo sapiens) (Q07820 whole entry, looked up): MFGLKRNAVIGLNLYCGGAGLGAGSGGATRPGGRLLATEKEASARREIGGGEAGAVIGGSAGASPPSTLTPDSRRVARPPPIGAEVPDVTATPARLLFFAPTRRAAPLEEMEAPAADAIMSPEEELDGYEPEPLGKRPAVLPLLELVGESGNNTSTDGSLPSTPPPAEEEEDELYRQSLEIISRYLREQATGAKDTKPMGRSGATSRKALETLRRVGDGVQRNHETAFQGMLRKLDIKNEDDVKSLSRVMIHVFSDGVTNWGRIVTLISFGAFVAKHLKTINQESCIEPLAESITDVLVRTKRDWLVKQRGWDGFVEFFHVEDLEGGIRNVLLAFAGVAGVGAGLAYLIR
row,SMILES,inhibition
1,COc1ccc(CCN2C(=O)N(c3ccc(OC)cc3)C(=O)C2CC(=O)Nc2ccc(OC)cc2)cc1 (centres undefined),2.06% (inactive)
2,CCCCn1c(N)c(N(CCOC)C(=O)c2sc3ccccc3c2Cl)c(=O)[nH]c1=O,-3.09% (inactive)
3,COc1ccc(Nc2cc(Cl)ccc2C(=O)O)cn1,62.7% (active)
4,CC(C)CCN1CCN(Cc2cn[nH]c2C2CCCCC2)CC1CCO (centres undefined),-6.25% (inactive)
5,O=c1[nH]c2ccc(S(=O)(=O)N3CCCC3)cc2[nH]1,5.45% (inactive)
6,Cc1cc(/C=C2\SC(=O)N(C)C2=O)c(C)n1-c1cccc(C(=O)O)c1,10.5% (inactive)
7,CCCCC(NS(=O)(=O)c1ccc(C)cc1)C(=O)Oc1ccc2c3c(c(=O)oc2c1)CCC3 (centres undefined),1.03% (inactive)
8,O=C(C1=C(O)C(=O)N(Cc2ccccc2)C1c1ccco1)c1ccco1 (centres undefined),4.91% (inactive)
9,O=C(NCc1ccccn1)c1ccc2nc(-c3ccco3)c(-c3ccco3)nc2c1,106% (active)
10,Cc1c(-c2ccccc2)nc(N)c(C#N)c1-c1cccs1,4.53% (inactive)
11,CCCC(C(=O)OCCN(CC)CC)(c1ccccc1)c1ccccc1,-3.08% (inactive)
12,O=C(COC(=O)c1ncc(Cl)c(Cl)c1Cl)NNC(=O)c1ccccc1,5.89% (inactive)
13,Cc1cc(NC(=O)CSc2nc3c(cc2C#N)CCCCC3)no1,2.25% (inactive)
14,CCN(CC)C(=O)CC(c1ccc2c(c1)OCO2)c1c(OC)cc(OC)c2c(-c3ccccc3)cc(=O)oc12 (centres undefined),2.43% (inactive)
15,CC1=C(C(=O)OC(C)(C)C)C(c2ccc(Br)cc2)NC(=O)N1CCCC(=O)O (centres undefined),2.27% (inactive)
16,O=C(CCS(=O)(=O)c1ccc(Br)cc1)NCCc1ccc(Cl)cc1,-2.54% (inactive)
17,CCOc1ccc(N2CC(C(=O)NCCN3C(=O)S/C(=C\c4cccnc4)C3=O)CC2=O)cc1 (centres undefined),-2.41% (inactive)
18,COc1cc([C@H](Cc2ccccc2)NC(C)=O)oc(=O)c1,59.4% (active)
19,CN1C(=O)/C(=C\c2cc(Br)cs2)c2ccccc21,-0.58% (inactive)
20,Cc1ccc(S(=O)(=O)N2CC(C)N(S(C)(=O)=O)C2)cc1 (centres undefined),7.35% (inactive)
21,CN(C)N=Nc1ccc2nc[nH]c2c1,2.69% (inactive)
22,CCC1CCCCN1C(=S)Nc1ccc(SC(F)F)cc1 (centres undefined),7.19% (inactive)
23,Cc1c(C)c2ccc(OCC(=O)N3CCC(C(=O)O)CC3)c(C)c2oc1=O,-1.79% (inactive)

row,SMILES,inhibition
1,CCCSC(=S)NC1CCS(=O)(=O)C1 (centres undefined),2.09% (inactive)
2,CCC(C)(C)NC(=O)c1cc([N+](=O)[O-])ccc1N1CCCCC1,-1.47% (inactive)
3,COc1ccc(/C(N)=N/OC(=O)CCCc2ccccc2)cc1,-1.09% (inactive)
4,Cc1ccc(NC(=O)c2cc(-c3ccc(C)o3)nc3ccccc23)nc1,56.2% (active)
5,Oc1ccc2ccccc2c1N=Nc1nccs1,61.4% (active)
6,Cc1cc(N2C(=O)C(O)=C(C(=O)c3ccc(C)o3)C2c2ccc(OCc3ccccc3)cc2)no1 (centres undefined),10.4% (inactive)
7,COc1ncnc2c1N=C1CC(C)(C)CC(N)=C1S2,191% (active)
8,COc1ccc(NC(=O)C(=O)NCC(c2ccco2)N2CCc3ccccc3C2)cc1 (centres undefined),2.73% (inactive)
9,CCOc1ccccc1NC(=S)N1CCN(c2cccc(C)c2C)CC1,4.81% (inactive)
10,COc1ccc(Nc2nc(-c3cccnc3)nc3ccccc23)cn1,128% (active)
11,CCN(CC)C(=O)Oc1ccc(Br)cc1C(=O)Nc1ccc(F)c(Cl)c1,1.92% (inactive)
12,O=C(COC(=O)Cn1cnc2ccccc21)Nc1cccc2c1C(=O)c1ccccc1C2=O,155% (active)
13,COc1ccccc1NC(=O)CSc1nc2sc3c(c2c(=O)n1-c1ccccc1)CCN(C)C3,-0.79% (inactive)
14,CC(OC(=O)c1ccccc1NCCO)C(=O)Nc1ccnn1C(C)C (centres undefined),1.18% (inactive)
15,Cc1ccc(S(=O)(=O)N[C@@H](Cc2ccccc2)C(=O)N2CCC(C(=O)N[C@H](C(=O)O)C(C)O)CC2)cc1 (some centres undefined),-6.49% (inactive)
16,COc1cccc(Nc2ncccc2C(=O)O)c1,1.4% (inactive)
17,O=c1[nH]c(=S)[nH]c2[nH]c(=S)[nH]c12,92.7% (active)
18,COc1cccc(-c2nc(CS(=O)CC(=O)NCc3ccc(F)cc3)c(C)o2)c1 (centres undefined),0.44% (inactive)
19,COc1ccc(-c2nc(CS(=O)CC(=O)NCc3ccccc3)c(C)o2)cc1OC (centres undefined),9.71% (inactive)
20,O=c1[nH]n2c(-c3ccccc3)nc(O)c2c2ccccc12,-5.68% (inactive)
21,Cc1nn(C)c(Oc2ccccc2)c1CCNS(=O)(=O)c1ccc(F)cc1,2.92% (inactive)
22,COc1ccc(CNC(=O)c2cc3c(=O)n4ccccc4nc3n(CC3CCCO3)c2=N)cc1 (centres undefined),9.61% (inactive)
23,CCOC(=O)N1CCN(Cc2nnc(-c3ccccc3Cl)o2)CC1,2.02% (inactive)

row,SMILES,inhibition
1,COC(=O)c1cc(NS(=O)(=O)c2ccc3c(c2)c(=O)n(C)c(=O)n3C)cc(C(=O)OC)c1,3.04% (inactive)
2,CCC1SC2=NCCN2C1(O)c1ccc(Cl)cc1 (centres undefined),7.57% (inactive)
3,Cc1ccn2cc(-c3nonc3C)cc2c1,11.9% (inactive)
4,O=C(CNC(=O)c1ccccc1F)c1ccc(Br)cc1,-5.03% (inactive)
5,COC(=O)c1ccc(SCc2ccccc2)nc1,11.2% (inactive)
6,Cc1nn(-c2cc(Cl)ccc2N)c(=O)c2ccccc12,0.14% (inactive)
7,Cc1cccn2c(=O)c3cc(C#N)c(=O)n(CCCN4CCOCC4)c3nc12,23.2% (inactive)
8,Fc1cccc(Cl)c1CSc1ccc(-c2ccco2)nn1,17.6% (inactive)
9,O=C(O)CCn1c(Cc2ccccc2)nc2ccccc21,1.68% (inactive)
10,O=C1c2ccccc2C(=O)c2c1cccc2N1CCN(CCO)CC1,60.6% (active)
11,Cc1[nH]c2ccccc2c1C(=O)CN1CCCC(C)C1 (centres undefined),-7.18% (inactive)
12,COC(=O)[C@H]1[C@H]2C[C@H]3c4[nH]c5ccccc5c4CCN3C[C@@H]2CC[C@@H]1O,2.37% (inactive) and 78.5% (active)
13,Cc1ccc(Cc2cnc(NC(=O)/C(C#N)=C/c3ccc(-c4cccc([N+](=O)[O-])c4)o3)s2)cc1,-0.71% (inactive)
14,Nc1cccc2c1C(=O)N(Cc1nnc(-c3ccccc3Br)o1)C2=O,54.3% (active)
15,O=C(NCCCCc1ccccc1)C1CC(c2ccc([N+](=O)[O-])cc2)=NO1 (centres undefined),12.6% (inactive)
16,CSc1ccccc1NC(=O)c1cnc2sc(C)cn2c1=O,3.46% (inactive)
17,O=C1Nc2ccccc2/C1=C/c1ccnc2ccccc12,4.28% (inactive)
18,CCOc1ccc(NC(=O)CN(C)C(=O)Cn2c(=O)cnc3ccccc32)cc1OCC,3.26% (inactive)
19,O=C(O)c1ccc(S(=O)(=O)N2CCOCC2)o1,-0.62% (inactive)
20,COc1ccc(CNc2nnnn2C)cc1,2.94% (inactive)
21,Cc1ccc(C(=O)NC(=S)Nc2ccccc2C)cc1,4.14% (inactive)
22,COC(=O)c1sccc1NC(=S)Nc1ccc(C)cc1,13.5% (inactive)
23,CC1=NN(C(C)C)C(=O)C1,-2.13% (inactive)

row,SMILES,inhibition
1,CCN1CCN(CC(=O)c2cc(OC)c(OC)c(OC)c2)CC1,0.87% (inactive)
2,CCCn1c(C2CCCN2c2nc(-c3ccc(C)cc3)cs2)nc2cc(Cl)c(N3CCCCC3)cc21 (centres undefined),75.2% (active)
3,O=C(NCCc1ccccc1)C1CCN(S(=O)(=O)c2ccc(Br)s2)CC1,-0.6% (inactive)
4,COc1ccc(Cl)cc1C(=O)OCC(=O)NCc1cccs1,-2.56% (inactive)
5,COc1ccc2nc(N3CCCC(O)C3)c(C#N)cc2c1 (centres undefined),26.1% (inactive)
6,COc1ccc(CNc2nc3c(c(=O)[nH]c(=O)n3C)n2Cc2ccccc2)cc1,5.54% (inactive)
7,CCc1c(-c2ccccc2)nc(N)c(C#N)c1-c1cccs1,11.5% (inactive)
8,CCOc1ncccc1C(=O)N(C)CC(=O)Nc1ccc(F)cc1,-10.5% (inactive)
9,CC(NC(=O)CSc1nc2c(cc1C#N)CN(C)CC2)c1ccccc1 (centres undefined),45% (active)
10,COc1ccccc1N1CC(C(=O)NCCN2C(=O)S/C(=C\c3cccnc3)C2=O)CC1=O (centres undefined),14.4% (inactive)
11,COc1ccc(OCC(=O)NCCS(=O)(=O)N2CCN(c3ccc(F)cc3)CC2)cc1,2.8% (inactive)
12,O=C(CN1CCN(c2ccccc2O)CC1)NC(=O)NCc1ccccc1,5.09% (inactive)
13,O=C(N/N=C/c1cc(Cl)cc([N+](=O)[O-])c1O)C(O)(c1ccccc1)c1ccccc1,9.22% (inactive)
14,O=C(O)c1ccccc1N=N/C(=N/Nc1cc(S(=O)(=O)O)ccc1O)c1ccccc1,62% (active)
15,COc1ccc(CN2C(=O)C(C)S/C2=N/N=C/c2ccco2)cc1 (centres undefined),4.92% (inactive)
16,COC(=O)c1sc(C(F)(F)F)c(-c2ccccc2)c1S(=O)(=O)N(C)C,4.01% (inactive)
17,CS(=O)(=O)N1CCc2nc(-c3ccccc3)sc2C1,7.75% (inactive)
18,Cc1cc(C)c(/C=C2\C(=O)Nc3ccccc32)[nH]1,180% (active)
19,C=CCn1c(SCc2csc(C)n2)nc2scc(-c3ccc(C)o3)c2c1=O,-8.6% (inactive)
20,O=C(CCn1c(SCC(=O)c2ccccc2)nc2ccccc2c1=O)NCc1ccc(F)cc1,41.6% (active)
